For 10 compounds, Z-AUC results are on record in PubChem BioAssay (NCATS).

The nature of the test: qHTS drug screen for cell cycle checkpoint inhibitors in PARPi-resistant BRCA-mutant ovarian cancer cell lines. (AID 1963452). The following applies: PEO1/OlaR viability, CellTiter-Glo luminescence, 96 h, stronger effect = lower value. In outline:
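PEO1, PEO4 and PEO1/OlaR ovarian cancer cells, 600 per well, exposed 96 h at 37C to a dilution series. Viability read by CellTiter-Glo luminescence, normalized to DMSO and empty wells; activity summarized as Z-AUC.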

Setting [1] is: measured here: PEO1 parental Z-AUC.

Active and inactive are the calls of the source. Calls come from the whole dose curve.

For the compound `CCC(=O)NS(=O)(=O)c1ccc(-c2c(-c3ccccc3)noc2C)cc1`, the Z-AUC is -0.948 (inactive). Besides, the Z-AUC under setting [1] was -1.08. Also, the Z-AUC (measured here: PEO4 Z-AUC) is -1.33.

Consider `NC1CCC(N[C@@H]2C[C@H]2c2ccccc2)CC1` (stereo not given in full), for which the Z-AUC is -1.43 (inactive). Under setting [1], the Z-AUC is -0.571. Besides, the Z-AUC (measured here: PEO4 Z-AUC) was -0.668.

As for `Cc1nn(C)c(COc2ccc(N3CCN(S(=O)(=O)N(C)C)CC3)cc2)c1-c1cccc2c(CCCOc3cccc4ccccc34)c(C(=O)O)n(CCN3CCOCC3)c12`, the Z-AUC is 0.0442 (inactive). In addition, under setting [1], the Z-AUC is 0.77. For the same compound, under “measured here: PEO4 Z-AUC”, the Z-AUC worked out at 0.53.

For `CN(C)C/C=C/C(=O)Nc1ccc(C(=O)Nc2cccc(Nc3ncc(Cl)c(-c4c[nH]c5ccccc45)n3)c2)cc1`, the Z-AUC is -2.19 (inactive). Moreover, under setting [1], the Z-AUC is -3.23. The Z-AUC (measured here: PEO4 Z-AUC) was -2.66.

As for `CCc1nc(C(N)=O)c(Nc2ccc(N3CCC(N4CCN(C)CC4)CC3)c(OC)c2)nc1NC1CCOCC1`, the Z-AUC is 1.23 (inactive). The Z-AUC under setting [1] was determined as 0.97. The Z-AUC (measured here: PEO4 Z-AUC) turned out to be 0.904.

Take `CCS(=O)(=O)N1CCC([C@@H](C)n2c(C)c(C(=O)NCc3c(OC)cc(C)[nH]c3=O)c3ccccc32)CC1`: the Z-AUC was -0.188 (inactive). Also, the Z-AUC under setting [1] is 0.682. The Z-AUC (measured here: PEO4 Z-AUC) was -0.124.

For `CN1C(=O)N[C@@H](Cc2c[nH]c3c(Cl)cccc23)C1=O`, the Z-AUC is -0.9 (inactive). Moreover, the Z-AUC under setting [1] is -0.75. In addition, where the note is “measured here: PEO4 Z-AUC”, the Z-AUC is -0.721.

Consider `COc1ccc2cc(OCC3(C(=O)O)CN(C(=O)c4ccc(F)cc4)C3)ccc2c1`, for which the Z-AUC was -0.285 (inactive). The Z-AUC under setting [1] was -0.144. Moreover, the Z-AUC (measured here: PEO4 Z-AUC) stood at 0.261.

In the case of `O=C(O)c1cnn(-c2nc3cc(OC(F)(F)F)c(Cl)cc3[nH]2)c1`, the Z-AUC is 0.292 (inactive). The Z-AUC under setting [1] was -0.102. The Z-AUC (measured here: PEO4 Z-AUC) is -0.0473.

Consider `C=C1CC[C@@H]2[C@](C)(CO)[C@H](O)CC[C@@]2(C)[C@@H]1C/C=C1/C(=O)OC[C@H]1O`, for which the Z-AUC is 0.643 (inactive). For the same compound, the Z-AUC under setting [1] is -0.159. Moreover, the Z-AUC (measured here: PEO4 Z-AUC) came out at 0.023.
